Results filed as inconclusive are left out. A number with no mark means an inactive call. The call rests on the fitted dose curve; in most records, active means well fitted cell-killing curve with a large enough effect; inconclusive means small, poorly fitted or top-dose-only effect; inactive means flat fitted curve, though single readings scatter.
On the % scale 0 is the no-effect control and ±100 the full control effect.

This assay in a line: qHTS of pediatric cancer cell lines to identify multiple opportunities for drug repurposing: Primary screen for control Hh wild type fibroblast cells (AID 1347106).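 Further: a drop in luminescence marks cytotoxicity and a rise apparent proliferation; nearly all actives have a fitted effect of over 55% in size.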 As to conditions: Hh wild-type fibroblast viability, CellTiter-Glo luminescence, 48 h; series mostly up to 46 µM; activity change, negative = cytotoxic: at the top concentration. In outline:
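Cells (500-1,000/well) in growth media were settled 5 h at 37 degrees C, then given compounds for 48 h. Viability was read as CellTiter-Glo luminescence. Primary runs used MIPE at 11 points (0.78 nM-46 µM) and NPC at 8 points (0.59 nM-46 µM); follow-ups used 11 points.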
For the compound `CCCCN1C[C@H](O)[C@@H](O)[C@H](O)[C@H]1CO`, the “activity change, negative = cytotoxic” value is 6.05%. As for `CCC(C(=O)OCCOCCN(CC)CC)c1ccccc1` (stereo unspecified), the “activity change, negative = cytotoxic” value is 1.8%. Turning to `NCc1ccccc1Sc1ccccc1CO`, the “activity change, negative = cytotoxic” value was 10.8%. As to `CCCCCCCCCCCCCCCCO`, the “activity change, negative = cytotoxic” value was 4.8%.

Consider `O=C(O)CCNC(=O)c1ccccc1`, for which the “activity change, negative = cytotoxic” value was 1.84%.

With `CCCCNc1ccc(C(=O)OCCOCCOCCOCCOCCOCCOCCOCCOCCOC)cc1`, the “activity change, negative = cytotoxic” value is 9.42%. The figure for `CCCCCCCCCCCCCC(=O)OC(C)C` is 9.36%; for `CCN(CC)CCOc1ccccc1C(=O)CCc1ccccc1` it is 8.99%. The figure for `O=S(c1cc(Cl)cc(Cl)c1O)c1cc(Cl)cc(Cl)c1O` is 7.27%; for `CC[N+](C)(CC)CCOC(=O)C(O)(c1ccccc1)C1CCCCC1` (stereo unspecified) it is -0.777%; for `c1ccc(CC2=NCCN2)cc1` it is 1.32%. The figure for `FC(F)(F)C(F)(F)C(F)(F)C(F)(F)C(F)(F)C(F)(F)C(F)(F)C(F)(F)Br` is 18.8%; for `CCc1oc2ccccc2c1C(=O)c1cc(I)c(O)c(I)c1` it is -1.99%. As to `O=C(Nc1cccc(C2=NCCN2)c1)Nc1cccc(C2=NCCN2)c1`, the “activity change, negative = cytotoxic” value was 0.637% [at 16.1 µM]. Under `O=C(O)Cc1csc(-c2ccc(Cl)cc2)n1` stands 4.96%; under `Cc1cc(C)cc(OCC2CNC(=O)O2)c1` (stereo unspecified), 9.39%. Under `CC(C)Nc1cccnc1N1CCN(C(=O)c2cc3cc(NS(C)(=O)=O)ccc3[nH]2)CC1` stands 6.79%; under `CO[C@]12C[C@@H](COC(=O)c3cncc(Br)c3)CN(C)[C@@H]1Cc1cn(C)c3cccc2c13`, 6.43%. The figure for `O=C(O)CCc1nc2ccccc2[nH]1` is 20.1%.

Regarding `CC(C)(C)NCC(O)COc1cccc2c1C[C@H](O)[C@H](O)C2` (stereo partly specified), the “activity change, negative = cytotoxic” value was 0.768%.

Consider `C=C1c2cccc(O)c2C(O)=C2C(=O)[C@]3(O)C(O)=C(C(N)=O)C(=O)[C@@H](N(C)C)[C@@H]3[C@@H](O)[C@H]12`, for which the “activity change, negative = cytotoxic” value is -6.38%.
